# Test results as given in PubChem BioAssay (NCI).
# Compounds without any hit were thinned out: in the full panel of roughly 83,000, 20% have a hit.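 Single-dose data. Exposure time 48 hours. Values below 10 considered active.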 Values without a mark were called inactive. Activity calls are given as the source filed them.
# Key:
# Experiment in all cases: NCI-60 one-dose screen, 48 h (100 = growth as untreated, 0 = no growth, -100 = all killed)
# Conditions in all cases: 10 µM
# DU-145 prostate = test system: DU-145 prostate
# K-562 leukemia = test system: K-562 leukemia
# MALME-3M melanoma = test system: MALME-3M melanoma
# MDA-MB-231 breast = test system: MDA-MB-231 breast
# RXF 393 renal = test system: RXF 393 renal
# SF-268 CNS = test system: SF-268 CNS
# SF-295 CNS = test system: SF-295 CNS
# SF-539 CNS = test system: SF-539 CNS
# UACC-257 melanoma = test system: UACC-257 melanoma
# M14 melanoma = test system: M14 melanoma
Structure (SMILES),growth (DU-145 prostate),growth (K-562 leukemia),growth (MALME-3M melanoma),growth (MDA-MB-231 breast),growth (RXF 393 renal),growth (SF-268 CNS),growth (SF-295 CNS),growth (SF-539 CNS),growth (UACC-257 melanoma),growth (M14 melanoma)
C[n+]1c(/C=C/c2c[nH]c3ccccc23)ccc2ccccc21,60.9%,23.3%,68.6%,68.8%,84%,72.6%,47.5%,87%,76.8%,75.2%
O=C(Nc1cccc(Cl)c1)OCC(COC(=O)Nc1cccc(Cl)c1)(COC(=O)Nc1cccc(Cl)c1)[N+](=O)[O-],44.2%,26.4%,59%,40.3%,57.1%,35.4%,20.8%,59.5%,52.3%,24.4%
CCCCCCCCCCCC(=O)NCCCN(C)C,107%,59.4%,111%,79.1%,116%,96.2%,95.6%,86.6%,94.7%,98.1%
Cc1cc(/C=C2\SC(=Nc3ccccc3)N(C3CCCC3)C2=O)c(C)n1-c1ccc(Cl)cc1,-79.1% (active),-22.8% (active),-72.8% (active),-53% (active),-90.2% (active),-47.5% (active),-70.3% (active),-70.8% (active),-70.8% (active),-69.9% (active)
C/C=C\COc1cc(C)c(Cl)cc1Cl,111%,114%,95.9%,111%,96.2%,114%,99%,104%,92%,112%
O=C(N/N=c1/ccoc2cccnc12)N1CCN(c2ncccn2)CC1,50.5%,9.99% (active),55.5%,40%,66.8%,37.3%,15.9%,45.3%,5.91% (active),14.5%
CC(=O)/C(=C\c1ccc(Cl)cc1)c1ccccc1,0.722% (active),8.97% (active),73.1%,19.4%,25.7%,23.9%,-6.11% (active),-1.66% (active),72.2%,1.53% (active)
CCCCCCCCCCCCCCCCCBr,113%,97.4%,108%,112%,109%,109%,97%,99.5%,102%,109%
COc1ccc2oc(=O)cc(C(c3ccc[nH]3)c3ccc[nH]3)c2c1,13.3%,4.44% (active),49.6%,13.2%,-31.3% (active),18.7%,6.39% (active),1.28% (active),32.5%,8.91% (active)
Cc1cc(OI)c(C(C)C)cc1-c1cc(C(C)C)c(OI)cc1C,101%,98.8%,105%,104%,101%,96.8%,101%,94.3%,101%,104%
C#Cc1ccc(-n2c(/C=C/c3cc(OC)c(OC)c(OC)c3)nc3ncccc3c2=O)cc1,45.3%,25.6%,50%,58.6%,36.4%,63.3%,38%,78.8%,53.8%,71.9%
O=c1cc(CSc2nnc(-c3ccccc3)n2-c2ccc(F)cc2)c2ccc3ccccc3c2o1,109%,82.9%,97%,91.1%,108%,93.8%,95.9%,98.7%,103%,102%
COc1nc2c(c(=O)[nH]1)C(c1ccc(Oc3ccnc4cc(Cl)ccc34)c(OC)c1)C=C(c1cc(OC)c(OC)c(OC)c1)N2 (stereo not given),95.1%,87.8%,109%,80.8%,106%,103%,99.1%,108%,92.2%,98.8%
CCC(CCNc1cc(OC)cc2cccnc12)CN1C(=O)c2ccccc2C1=O (stereo not given),118%,101%,132%,96%,117%,98.7%,106%,106%,119%,117%
CC(C)c1[nH]nc2c(NCc3ccc(-c4ccccn4)cc3)nc(SCCN)nc12,5.83% (active),3.89% (active),-41.3% (active),5.07% (active),-71.4% (active),-0.883% (active),4.57% (active),-54.4% (active),1.34% (active),-43.1% (active)
COc1cc(C2C=C(c3ccc(Cl)c(Cl)c3)N=C3SC(C)=CN32)cc(OC)c1OC (stereo not given),80.3%,32.1%,82.9%,89%,67.1%,87.8%,75.6%,81%,98.8%,86.4%
COc1cccc2c1O/C(=C\c1ncc([N+](=O)[O-])n1C)C2=O,-11.9% (active),0.449% (active),-53% (active),-19.6% (active),-66.2% (active),-31.3% (active),-10.4% (active),-53% (active),-50.5% (active),-61.8% (active)
CCCCn1c(=O)[nH]c(N)c(C(c2ccc(Cl)cc2)c2c(N)[nH]c(=O)n(CCCC)c2=O)c1=O,65.7%,28.7%,68.9%,54.4%,18.7%,38.1%,35.2%,43.9%,41%,35%
O=C(Nc1cccc(-c2nc3ccccc3[nH]2)c1)c1cccc(NC(=O)c2ccco2)c1,103%,2.96% (active),73.9%,34.6%,67.6%,75.7%,80.3%,64.9%,-20.2% (active),3.76% (active)
CCOc1ccc2c(c1)CC[C@@H]1[C@@H]2CC[C@]2(C)[C@@H](O)[C@@H](O)C[C@@H]12,108%,91.8%,91.4%,109%,95.9%,103%,100%,103%,95.4%,108%
CCCCCCCCCCSC(=N)N (tested in a mixture with another compound),79.6%,9.73% (active),82.7%,7.07% (active),64.5%,79.1%,94.4%,83.4%,99.5%,65.5%
N/C(=N\O)c1cn(C2OC(CO)C(O)C2O)c2ncnc(N)c12 (stereo not given),0.144% (active),7.52% (active),-78.3% (active),5.86% (active),-9.98% (active),9.34% (active),-16.7% (active),1.24% (active),-23.8% (active),-28.3% (active)
COC(=O)c1c(C)nc(Nc2nc3ccccc3s2)nc1-c1ccc(Cl)cc1Cl,113%,91.2%,97.1%,99.1%,107%,101%,93.3%,103%,111%,101%
O=C1NN(c2ccccc2)C(c2cccnc2)=N/C1=C\c1cccnc1,93.1%,102%,105%,92.6%,99.5%,89.4%,95.1%,102%,105%,91.7%
COc1cc(-c2nc3ccccc3[nH]2)ccc1OCC(=O)N=Nc1c(O)[nH]c2ccccc12,99.7%,17.5%,54.6%,88.8%,106%,94.1%,95.9%,97.8%,105%,83.3%
CCc1nn2c(-c3cc(OC)c(OC)c(OC)c3)c(-c3cc(OC)c(OC)c(OC)c3)nc2s1,88.1%,85.7%,47.5%,58.9%,38.8%,45.9%,61.4%,59.6%,108%,89.5%
O=C/C=C/c1ccc([N+](=O)[O-])cc1Cl,99.9%,63.7%,95.1%,122%,107%,93.1%,107%,96.8%,91.6%,90.8%
